Source: PubChem BioAssay
The list is not random: actives were taken first. Their share in the collection is about 13%.
USP17 inh: inhibitors of human USP17 deubiquitinase. purified USP17, Ub-rhodamine cleavage fluorescence, 3 h. inhibition, % at 50 µM. hit rate 6.5% among 47,000. AID 1645855, 2021
USP30 inh: inhibitors of human USP30 deubiquitinase; inhibition, % at 25 µM; hit rate 5.3% among 47,000; purified USP30, Ub-rhodamine cleavage fluorescence
USP8 inh: inhibitors of human USP8 deubiquitinase. Ubiquitin carboxyl-terminal hydrolase 8 (Homo sapiens), P40818. purified USP8, Ub-rhodamine cleavage fluorescence, 30 min. inhibition, % at 20 µM. hit rate 4.2% among 47,000. AID 1645853, 2021
USP28 block: inhibitors of human USP28 deubiquitinase | Ubiquitin carboxyl-terminal hydrolase 28 (Homo sapiens), Q96RU2 | purified USP28, Ub-rhodamine cleavage fluorescence, 30 min | inhibition, % at 25 µM | hit rate 3% among 47,000 | AID 1645857, 2021
* = called active by the depositor; . = no result given. No stated cut-off is given here; in the data, active means inhibition above about 30%; inactive means the rest.

SMILES | USP17 inh | USP30 inh | USP8 inh | USP28 block
CCc1ccc(NC(=O)COC(=O)Cn2cnc3ccccc32)cc1 | 0.1 | -0.5 | -24.0 | 32.2*
Cc1ccc(C(=O)Nc2ncc3c(Cl)cccc3n2)cc1 | 30.9* | 33.4* | 15.9 | 23.7
CS(=O)(=O)N1CC[C@H]2CO[C@H](CNC(=O)c3ccnnc3)[C@H]2C1 | -28.9 | -2.8 | -197.0 | -14.7
O=C(CCNC(=O)N1CCn2c1nc1ccccc12)NCCc1ccccc1 | -9.0 | 5.4 | -77.4 | -3.3
Cc1ccc(NC(=O)C2CCN(c3cncnc3N3CCCC3)CC2)cc1 | -17.9 | -0.2 | 3.3 | 90.4*
Cc1ccc(NC(=O)c2ccccc2)c(=O)n1CC(=O)N1CCN(c2ccc(F)cc2)CC1 | -8.9 | -5.0 | -17.2 | -15.1
O=c1[nH]cccc1NS(=O)(=O)c1ccc(F)cc1 | 85.7* | -33.1 | 92.8* | 4.7
COc1ccc(NC(=O)c2cc3c(CO)cnc(C)c3oc2=Nc2cccc(F)c2)c(OC)c1 | 5.8 | 33.5* | -2.3 | 6.5
Cc1nc2ccccc2n1CC(=O)OCc1cccc(Cl)c1 | 8.1 | -3.6 | -39.3 | 0.0
COc1ccc(Cn2nnc(-c3cccc(Cl)c3)n2)cc1F | 1.5 | -10.7 | 3.7 | 35.0*
N#Cc1cccc(CSC2=NS(=O)(=O)c3ccccc3N2)c1 | -23.8 | -11.4 | 1.0 | -14.8
Cc1cc(C)c2c(c1)cc(C)c1nn(CC(N)=O)c(=O)n12 | 6.2 | 10.1 | -3.8 | 0.2
Cc1oc(-c2ccc(Cl)cc2)cc1C(=O)Nc1ccccc1 | 21.0 | 34.8* | 22.1 | 13.8
COc1ccc(CCNC(=O)c2ccc3c(c2)SC2=NS(=O)(=O)CCN23)cc1 | -3.3 | -4.6 | 35.1* | 15.8
COc1ccc(C(C)C)cc1S(=O)(=O)Nc1cccc(C)n1 | 5.7 | 28.5 | 13.8 | 7.9
Cc1nc(N2CCC(C)CC2)ncc1-c1cc(=O)[nH]c(Nc2nc3ccccc3o2)n1 | 33.6* | 41.1* | 12.5 | 13.6
Cc1nc(-c2ccc(NC(=O)N3CCN(c4ccccn4)CC3)cc2)no1 | 4.2 | 16.0 | 0.0 | 61.9*
CC(C)=CCC/C(C)=C/C[C@]1(O)C(=O)c2cc(O)cc(O)c2C(=O)[C@@]1(Cl)CC=C(C)C | 50.1* | 9.4 | -8.9 | 19.5
Cc1cc(Cl)ccc1NC(=O)c1cc(-c2cccnc2)n[nH]1 | 66.9* | 23.0 | 7.4 | 92.7*
O=C(Cc1cccc2ccccc12)Nc1ccc2c(c1)NC(=O)CO2 | 19.3 | 30.1* | 3.4 | 49.7*
O=C(Nc1cc(Cl)ccc1NCc1ccccc1)c1cc(=O)[nH]c2ccccc12 | -22.2 | -99.5 | 43.9* | -15.5
O=C(COc1ccccc1)N1CCC2(CC1)NC(=O)N(Cc1ccc(Cl)cc1)C2=O | . | -17.7 | -8.9 | -13.6
COCCCn1c(C(=O)Nc2cccnc2)cc2c(=O)n3ccccc3nc21 | 12.9 | 6.6 | 2.4 | 6.1
Cc1cccc(CNC(=O)Cn2cnc3c(c(C)c(C)n3-c3ccccc3)c2=O)c1 | 4.4 | 9.1 | 36.1* | 0.9
CC(=O)N1CCC2(CC1)N=C(c1ccccc1O)CC(c1ccccc1)N2 (configuration not stated) | -16.4 | -158.8 | -8.6 | -6.8
SMILES | USP17 inh | USP30 inh | USP8 inh | USP28 block
CCc1cc(C2CCCN2C(=O)Nc2ccccc2)on1 (configuration not stated) | 1.1 | -9.2 | 4.0 | -5.9
COc1ccc(N2C(=O)[C@@H]3[C@H]4c5ccccc5C=CN4C(C(=O)Nc4ccc5c(c4)OCO5)[C@@H]3C2=O)cc1 (some centres not stated) | 63.7* | -164.0 | 87.4* | -3.8
O=C(Nc1cccc(C(F)(F)F)c1)c1ccc2c(c1)SC1=NS(=O)(=O)CCN12 | 35.4* | -4.3 | 0.0 | 2.5
N#Cc1cccc(NC(=O)Nc2cccn(Cc3ccc(F)cc3)c2=O)c1 | 74.1* | 37.9* | 90.8* | 74.1*
COc1ncccc1C(=O)N1C[C@@H]2C[C@@H](C)O[C@@H]2C1 | -22.4 | -0.6 | 1.2 | -9.2
Cc1cccc(NC(=O)c2ccc(-c3cncnc3)nc2)c1C | -27.0 | -151.5 | -12.9 | -58.2
Cn1c(=O)c2c(nc(N3CCN(C(=O)c4ccco4)CC3)n2CCSc2nnnn2-c2ccccc2)n(C)c1=O | 1.9 | 37.5* | -3.0 | 11.8
Cc1ccc(S(=O)(=O)Nc2ccccc2SCCS(=O)(=O)c2ccc(Cl)cc2)cc1 | 24.0 | 50.6* | 15.5 | 27.6
CCN(c1ccc(NC(=O)CSc2nnc(-c3ccccc3)n2-c2ccc(OC)c(OC)c2)cc1)C(C)C | 63.1* | 46.3* | 6.2 | 40.9*
COc1ccc(C)cc1S(=O)(=O)NNc1nc(C)cc(C)n1 | 33.7* | 7.3 | 76.4* | 7.6
Cn1ncc2c(N3CCOCC3)nc(C(=O)NCc3ccc(Cl)cc3)nc21 | 4.5 | 19.2 | 17.5 | 14.5
COCCCn1c(C(N)=O)cc2c(=O)n3cccc(C)c3nc21 | 40.0* | 18.5 | 2.7 | 15.7
Cc1ccc(C)c(NC(=O)CCc2c(C)nn(-c3cc(N4CCCC4)ncn3)c2C)c1 | 21.9 | 28.5 | 19.1 | 11.8
CCCCN1CC(c2nc3ccccc3n2CCOc2ccccc2OC)CC1=O (configuration not stated) | 0.2 | 16.4 | 0.2 | 10.4
Fc1ccccc1CNc1nnc(-c2nc(C3CC3)no2)c2ccccc12 | 6.6 | -0.7 | -0.5 | 12.5
CC1=C(c2ccccc2)S(=O)(=O)N(CC(=O)Nc2cccc(Cl)c2)C1=O | 30.5* | 34.9* | 16.3 | 25.7
CCc1cc(C(=O)Nc2ccc(C3CCc4nncn4C3)cc2)on1 (configuration not stated) | 0.0 | 21.6 | 2.6 | 33.9*
COc1cc(/C=C(/C(=O)O)c2ccc(-c3ccccc3)cc2)cc(OC)c1OC | 37.9* | -46.9 | -5.6 | -16.7
Cc1ccsc1CNC(=O)Nc1ccc(C(F)(F)F)cc1 | 43.2* | 26.7 | 24.1 | 16.2
COc1cc(NC(=O)COC(=O)Cn2cnc3ccccc32)cc(OC)c1 | -3.0 | 0.9 | -5.2 | 51.1*
O=C(Cn1c(=O)n(Cc2ccc(F)cc2)c(=O)c2sccc21)Nc1cccc(Cl)c1 | 65.0* | 27.9 | -0.8 | 0.0
C[C@]12C(=O)N(c3ccc(C(=O)NCc4ccco4)cc3)C(=O)N1CCc1c2[nH]c2ccccc12 | 22.1 | 10.3 | 2.4 | 3.9
Cc1cnnn1-c1ccc(C(=O)Nc2ccccc2C(F)(F)F)cc1 | -6.4 | 5.4 | -35.1 | -2.7
O=C(NCc1ccc2c(c1)OCO2)c1ccc2ncsc2c1 | 4.2 | -12.1 | -8.4 | 3.6
O=C(NCCCN1CCCC1=O)c1ccc(N2CCCC2=O)cc1 | 1.8 | 2.3 | -3.7 | 0.1
O=C(Cn1cncn1)NCc1cccc(C(F)(F)F)c1 | -8.3 | -11.0 | 0.0 | -11.7
COc1ccc(CCNC(=O)CCC(=O)Nc2ccc3nc(N4CCOCC4)cc(C)c3c2)cc1OC | 2.6 | 1.7 | 13.1 | -16.8
